# Measurements published in paper PMC5540273 (PLoS ONE, 2017).
# How the values were obtained:
# Details in all cases: concentration: 1 μM, replicates: in singlicate; n = 1
# RIPK1 = system: RIPK1
# RIPK2 = system: RIPK2
# RIPK4 = system: RIPK4
# RIPK5 = system: RIPK5
# ROCK1 = system: ROCK1
# ROCK2 = system: ROCK2
# ROS1 = system: ROS1
# [1] = system: RPS6KA4(Kin.Dom.1-N-terminal)
# [2] = system: RPS6KA4(Kin.Dom.2-C-terminal)
# [3] = system: RPS6KA5(Kin.Dom.1-N-terminal)
# [4] = system: RPS6KA5(Kin.Dom.2-C-terminal)
# [5] = system: T1, RSK1(Kin.Dom.1-N-terminal)
# T1 construct: gene RPS6KA1
# [6] = system: T2, RSK1(Kin.Dom.2-C-terminal)
# T2 construct: gene RPS6KA1
# [7] = system: T3, RSK2(Kin.Dom.1-N-terminal)
# T3 construct: gene RPS6KA3
# [8] = system: T4, RSK2(Kin.Dom.2-C-terminal)
# T4 construct: gene RPS6KA3
# [9] = system: T5, RSK3(Kin.Dom.1-N-terminal)
# T5 construct: gene RPS6KA2
# [10] = system: T6, RSK3(Kin.Dom.2-C-terminal)
# T6 construct: gene RPS6KA2
# [11] = system: T7, RSK4(Kin.Dom.1-N-terminal)
# T7 construct: gene RPS6KA6
# [12] = system: T8, RSK4(Kin.Dom.2-C-terminal)
# T8 construct: gene RPS6KA6
# S6K1 = system: S6K1
# 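Further: KINOMEscan kinase panel screen.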
SMILES,%Inh (RIPK1),%Inh (RIPK2),%Inh (RIPK4),%Inh (RIPK5),%Inh (ROCK1),%Inh (ROCK2),%Inh (ROS1),%Inh [1],%Inh [2],%Inh [3],%Inh [4],%Inh [5],%Inh [6],%Inh [7],%Inh [8],%Inh [9],%Inh [10],%Inh [11],%Inh [12],%Inh (S6K1)
COc1ccc(Nc2nccc(N3CCC(NC(=O)c4cccc(NC(C)=O)c4)C3)n2)cc1 (stereo not shown) [GSK1379732],21%,7%,0%,0%,33%,50%,8%,21%,0%,9%,20%,0%,0%,0%,16%,23%,6%,0%,27%,0%
Cc1ccc(O)cc1Nc1cc(C(F)(F)F)nc2ccc(-c3ccncc3)cc12 [GW630823],13%,17%,0%,15%,0%,0%,5%,8%,0%,0%,9%,0%,0%,0%,0%,0%,5%,4%,14%,0%
Cc1cc(N2CCC(NS(=O)(=O)c3ccc(F)cc3)CC2)nc(Nc2cccc(C#N)c2)n1.O=C(O)C(F)(F)F [GSK1653537],57%,0%,4%,0%,0%,0%,7%,0%,0%,28%,0%,7%,0%,3%,20%,18%,0%,62%,10%,0%
Cl.c1ccc(Cn2ncc3cc(Nc4ncnc5ccccc45)ccc32)cc1 [GW273749],7%,74%,8%,6%,12%,21%,10%,3%,0%,8%,5%,11%,3%,0%,0%,0%,0%,0%,17%,4%
Nc1nccc2scc(-c3ccc4c(c3)CCN4C(=O)Cc3cc(F)ccc3F)c12 [GSK2587663],83%,3%,0%,0%,28%,12%,16%,14%,0%,15%,0%,12%,15%,3%,7%,29%,0%,0%,13%,0%
Cn1cc(-c2ccc3c(c2)CCN3C(=O)Cc2cccc(C(F)(F)F)c2)c2c(N)ncnc21 [GSK2606414],75%,1%,3%,9%,4%,13%,0%,16%,0%,25%,0%,0%,2%,18%,0%,0%,0%,0%,12%,4%
Nc1nc(-c2ccc3c(N)n[nH]c3c2)cc(N2CCCCC2)n1 [GSK2228768],0%,0%,7%,0%,0%,0%,6%,4%,0%,6%,0%,0%,0%,0%,0%,15%,0%,0%,0%,0%
O=C(CCO)NCCn1ccc2ncnc(Nc3ccc(Oc4cccc(C(F)(F)F)c4)c(Cl)c3)c21,0%,7%,0%,0%,0%,0%,0%,18%,0%,3%,0%,0%,0%,0%,0%,3%,4%,0%,0%,0%
COc1cc2c(Nc3cccc(NC(=O)c4ccccc4)c3)ncnc2cc1OCCCN1CCOCC1 [GSK223810],0%,31%,0%,8%,34%,14%,0%,9%,0%,9%,0%,2%,0%,18%,20%,13%,11%,20%,14%,0%
Cl.Fc1ccccc1COc1ccc(Nc2ncnc3ccc(-c4nnc(C(F)(F)F)o4)cc23)cc1Cl [GW424170],9%,28%,0%,0%,10%,4%,11%,10%,0%,6%,0%,1%,1%,0%,0%,0%,0%,0%,2%,0%
Cl.c1ccc(Cn2ccc3cc(Nc4ncnc5ccccc45)ccc32)cc1 [GW275568],26%,54%,21%,32%,1%,0%,14%,4%,0%,6%,39%,41%,23%,0%,34%,2%,4%,0%,26%,0%
